Bioassay records (PubChem BioAssay)
esBAF inh – inhibitors of esBAF chromatin remodeling in mouse ES cells; 350,000 compounds, 2% hits; reporter increase, % at 12.5 µM; AID 602393; Bmi1-luciferase knock-in reporter, 24 h; 100% = twice the neutral-well signal; in the data active = activation above about 40%; inconclusive = no clear call, values can overlap the other calls;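 note: 0% = median of the plate's neutral control wells and 100% = double that signal; a rise in the Bmi1 reporter signal indicates esBAF inhibition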
Wnt act – activates Wnt/beta-catenin signaling in a reporter cell assay | activator, plate reader | activation, % at 9.35 µM | 300,000 compounds, 1.2% hits; in the data active = activation above about 30%, passing the limit was not always enough; inconclusive = no clear call, values can overlap the other calls;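 note: 0% = neutral control wells and 100% = positive control wells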
APOBEC3A inh – inhibitors of human APOBEC3A DNA deaminase; P31941; recombinant A3A, FAM/TAMRA ssDNA deamination fluorescence; inhibition, % at 20 µM; 330,000 compounds, 0.41% hits;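 active = at least 40% inhibition at 20 µM here, with at most 30% in a related deaminase screen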;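 note: plate controls were A3A with DMSO for no effect and wells lacking A3A enzyme for full effect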
Target sequence (P31941 whole entry, looked up): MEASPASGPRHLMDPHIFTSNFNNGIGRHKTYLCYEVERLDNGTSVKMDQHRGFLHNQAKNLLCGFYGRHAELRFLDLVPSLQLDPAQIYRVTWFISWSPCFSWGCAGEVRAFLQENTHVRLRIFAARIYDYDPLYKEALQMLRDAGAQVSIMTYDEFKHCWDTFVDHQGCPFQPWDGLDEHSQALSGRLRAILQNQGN
APOBEC3G inh – inhibitors of human APOBEC3G DNA deaminase; inhibition, % at 20 µM; 330,000 compounds, 0.28% hits; recombinant A3G, ssDNA deamination FAM/TAMRA fluorescence; Q9HC16;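 active = inhibition of at least 40% at 20 µM, with no more than 30% in the related APOBEC3A deaminase screen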;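 note: plate controls were DMSO wells with A3G for no effect and wells lacking A3G enzyme for full effect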
PHOSPHO1 inh – inhibitors of human PHOSPHO1 phosphatase. inhibition, % at 13.3 µM. 290,000 compounds, 1.1% hits. recombinant PHOSPHO1, absorbance phosphatase assay; in the data active = inhibition above about 60%
Target sequence (Q8TCT1 whole entry, looked up): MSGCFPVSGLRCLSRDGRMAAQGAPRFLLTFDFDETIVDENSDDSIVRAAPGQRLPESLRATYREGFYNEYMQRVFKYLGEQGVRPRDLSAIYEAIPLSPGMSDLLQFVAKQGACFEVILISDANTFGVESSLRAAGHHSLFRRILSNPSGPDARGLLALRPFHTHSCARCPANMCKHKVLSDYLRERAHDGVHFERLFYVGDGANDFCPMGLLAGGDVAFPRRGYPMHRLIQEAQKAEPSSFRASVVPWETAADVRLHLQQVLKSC
MITF TRPM1 HTS – MITF TRPM1 promoter activation in melanoma cells. SK-MEL-5 TRPM1-promoter luciferase, 24 h; % of positive control, neutral wells = 0. 300,000 compounds, 0.75% hits. activation, % at 12.5 µM. AID 588334;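 active = mean activation of at least 80% with every replicate also reaching 80%; inconclusive = mean reaches 80% but some replicate falls short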;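 note: 0% = neutral control wells and 100% = parthenolide positive control wells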
* marks the source's active call; other numbers are inactive results; ? = inconclusive; . = not tested or not shown. A selection: hits, their analogues and other compounds. The true share with any hit is near 3.6%.

SMILES	esBAF inh	Wnt act	APOBEC3A inh	APOBEC3G inh	PHOSPHO1 inh	MITF TRPM1 HTS
Cc1cc(OCCN2CCOCC2)ccc1Cl	43*	11	0	-3	-2	71
CC(Sc1nc2ccccc2[nH]1)C(=O)O (stereo unspecified)	-3	0	-2	-5	13	11
COCCNC(=O)c1cc(-c2cccc(OC)c2)on1	11	.	-2	-9	26	?
COc1ccc(S(=O)(=O)N(CC(=O)Nc2ccc3c(c2)OCO3)c2ccccc2OC)cc1	-2	-4	-3	-4	9	-5
C[C@@H]1CN([C@H](C)CO)C(=O)Cc2cc(NC(=O)Cc3cn(C)c4ccccc34)ccc2O[C@H]1CN(C)C(=O)NC1CCCCC1	2	.	.	.	.	.
N#C/C(=N/Nc1ccc([N+](=O)[O-])cc1)C(=N)N1CCCCC1	.	.	.	.	4	101*
CCOc1ccc(/C=N/NC(=O)Cn2ccnc2C)cc1	-7	51*	1	3	3	.
COc1ccc(-n2nc([N+](=O)[O-])c(=NCc3ccco3)n2O)cc1	-1	43*	0	-5	25	15
Cc1sc(NC(=O)C2CCCCC2)c(C#N)c1-c1ccccc1	93*	42*	-8	-7	10	79
Cc1cc(C(=O)N2CCc3ccccc32)ccc1[N+](=O)[O-]	12	-1	.	.	.	.
CN1C(=O)c2cc(NC(=O)Nc3ccccc3)ccc2OC[C@H]2O[C@H](CC(=O)NC3CCC3)CC[C@H]21	-2	.	.	.	.	.
COc1ccc(NC(=O)Nc2ccc3c(c2)C(=O)N([C@H](C)CO)C[C@H](C)[C@@H](CN(C)C(=O)Cc2ccccc2)OCCCC[C@@H](C)O3)cc1	0	.	.	.	.	.
O=C(CSc1nnnn1C1CCCC1)Nc1ccc2c(c1)OCO2	-2	.	-2	-5	34	6
CN1CCSc2ccc(C(=O)Nc3cccc(F)c3)cc21	50*	10	-1	-7	24	65
C/C(N)=C(/C#N)C(=O)CSc1nc2ccc(C)cc2[nH]1	18	5	-3	-2	72*	32
COc1ccccc1/C=C/C(=O)NCCC1=CCCCC1	.	53*	-3	-7	26	48
COc1ccc(CN(C)C[C@@H]2OCCCC[C@H](C)Oc3ccc(NC(=O)Nc4ccccc4)cc3C(=O)N([C@H](C)CO)C[C@@H]2C)cc1	-2	.	.	.	.	.
CCN(CC)c1ccc(/C=N/Nc2ccccc2)c(O)c1	25	8	0	-5	91*	3
COCC(=O)N1C[C@H]2CON(C)[C@H]2C[C@H]1c1cccc(-c2cc(Cl)cc(Cl)c2)c1	.	3	.	.	.	.
O=C(CNC(=O)c1ccco1)Nc1ccc(Br)cc1	42*	18	1	-5	36	44
CC=Cc1ccc2n(c1=O)C[C@H]1[C@H](CO)[C@@H](C(=O)NCc3ccccc3)[C@@H]2N1S(C)(=O)=O (mixture of isomers)	6	.	.	.	.	.
COc1cc2cc(CN(CCc3ccccc3C)C(=S)NCCCN3CCOCC3)c(=O)[nH]c2cc1OC	.	50*	-2	-5	-16	10
O=C(NCCOc1ccccc1)c1ccc2c(c1)OCO2	-70	.	6	19	-54	-56
Oc1[nH]c2ccccc2c1N=Nc1ccccc1Cl	.	-2	.	.	.	24
CO[C@H]1CN(C)C(=O)c2cc(NC(=O)Nc3ccccc3F)ccc2OC[C@@H](C)N(Cc2ccccc2C(=O)O)C[C@@H]1C	-2	.	.	.	.	.
SMILES	esBAF inh	Wnt act	APOBEC3A inh	APOBEC3G inh	PHOSPHO1 inh	MITF TRPM1 HTS
O=c1oc(-c2cccs2)nc2sc3c(c12)CCC3	46*	.	-2	-4	15	9
COc1cccc(-n2cc(-c3ccc(F)cc3)[nH]c2=S)c1	55*	18	-4	-8	-2	41
COC(=O)c1c(NS(C)(=O)=O)sc2c1CCCC2	0	0	1	-2	24	-6
CNC[C@@H]1Oc2c(NC(=O)c3nc4ccccc4s3)cccc2C(=O)N([C@@H](C)CO)C[C@@H]1C	9	.	.	.	.	.
O=C(C[C@H]1CC[C@H]2[C@@H](COC[C@@H](O)CN2S(=O)(=O)c2ccccc2Cl)O1)NCc1ccccc1Cl	-3	.	.	.	.	.
C[C@@H]1CN([C@H](C)CO)C(=O)c2cc(NS(=O)(=O)c3cn(C)cn3)ccc2O[C@@H](C)CCCCO[C@@H]1CN(C)C(=O)C1CCCCC1	-5	.	.	.	.	.
Cc1cccc(NC(=S)NC(=O)c2ccc(Br)o2)c1C	.	-1	-2	-5	34	9
O=C(CN(C(=O)c1cc2c(s1)CCC2)C1CCCC1)NCc1cccs1	-1	50*	-2	-4	1	-5
CCON1C(=O)C(C)(C)N(OCC)C(=O)C1(C)C	.	43*	1	-3	12	-9
CC1CCN(c2ccc(NC(=S)NC(=O)c3ccco3)cc2)CC1	46*	.	-5	-6	-44	17
Cc1cccc(NC(=O)Nc2ccc(C)c(C)c2)n1	48*	35*	1	1	16	32
COc1ccc(NC(=O)c2coc3ccccc23)cc1OC	83*	.	-3	1	24	112*
O=C(Nc1ccc(C2SCCS2)cc1)c1ccccc1	.	49*	-3	-5	46	.
N#CC(Cc1ccc(OC(F)F)cc1)c1nc2ccccc2[nH]1 (stereo unspecified)	60*	25	0	0	5	91*
CCn1ccnc1CN(C)Cc1nc(-c2ccc(C(=O)OC)cc2)no1	6	-1	11	5	60*	-3
CCn1nc(C)cc1-c1n[nH]c(=S)n1N	.	.	-20	1	102*	-2
Cc1cc(C(=O)Nc2nc3ccc(S(C)(=O)=O)cc3s2)c(C)o1	53*	13	-2	-3	34	58
CCc1noc(C)c1C(=O)NNC(=O)COc1ccccc1C	-8	34*	0	-3	.	-4
COc1ccc(NC(=O)N(C)C[C@@H]2Oc3ccc(NC(=O)Cc4cn(C)c5ccccc45)cc3CC(=O)N([C@H](C)CO)C[C@@H]2C)cc1	-1	.	.	.	.	.
O=C(Nc1cc(-c2ccccc2)[nH]n1)c1ccc(Cl)cc1	59*	40*	-5	-11	27	.
COc1cccc(C(=O)Nc2ccc3c(c2)OC[C@H](C)N(CC2CC2)C[C@H](C)[C@H](OC)CN(C)C3=O)c1	5	.	.	.	.	.
Cc1[nH]n(-c2ccccc2)c(=O)c1N=Nc1ccc2c(c1)OCCO2	.	35*	-1	-4	-21	74
CC(C(=O)N1CCOCCOCCOCCOCCOCC1)N1C(=O)c2ccccc2C1=O (stereo unspecified)	.	-1	9	3	8	3
CCOc1ccc(N/C=C/C(=O)c2ccc(OC)c(OC)c2)cc1	70*	5	-6	-6	39	.
CCCC(=O)Nc1ccc2c(c1)C(=O)N(C)C[C@H](OC)[C@@H](C)CN(Cc1ccncc1)[C@H](C)CO2	0	.	.	.	.	.
Cc1cc(C(=O)N/N=C/c2ccc3c(c2)OCO3)c(C)o1	30	5	2	-1	17	50
